# Sampled rows, rich in hits. Any-hit rate of the full collection: about 2.9%.
# HEK293 tox: cytotoxicity counter-screen for GLP-1 receptor inverse agonists. HEK293 cAMP-luciferase reporter cells, luminescence, 24 h. Potency, µM (top dose mostly 38.3 µM), most hits filed as inhibitors. 0.13% of 410,000 active;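 also: loss of luciferase light is scored as toxicity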
#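 Quantitative HTS format, 1536 wells, 200 cells/uL seeded. Compounds: 23 nL, 24 h, 37 °C. Detection: luciferase reagent, luminescence at 12 min RT; decreased signal taken as cytotoxic.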
# GLP1R inv ag: acts as inverse agonist at human GLP-1 receptor. HEK293 GLP-1R CRE-luciferase, luminescence, 24 h; GLP-1R form is constitutively active. Potency, µM (top dose mostly 38.3 µM), hits mostly inhibitors. 1.6% of 410,000 active. AID 624417; also: nearly all actives have a fitted effect of over 55% in size
# Target sequence (P43220 whole entry, looked up): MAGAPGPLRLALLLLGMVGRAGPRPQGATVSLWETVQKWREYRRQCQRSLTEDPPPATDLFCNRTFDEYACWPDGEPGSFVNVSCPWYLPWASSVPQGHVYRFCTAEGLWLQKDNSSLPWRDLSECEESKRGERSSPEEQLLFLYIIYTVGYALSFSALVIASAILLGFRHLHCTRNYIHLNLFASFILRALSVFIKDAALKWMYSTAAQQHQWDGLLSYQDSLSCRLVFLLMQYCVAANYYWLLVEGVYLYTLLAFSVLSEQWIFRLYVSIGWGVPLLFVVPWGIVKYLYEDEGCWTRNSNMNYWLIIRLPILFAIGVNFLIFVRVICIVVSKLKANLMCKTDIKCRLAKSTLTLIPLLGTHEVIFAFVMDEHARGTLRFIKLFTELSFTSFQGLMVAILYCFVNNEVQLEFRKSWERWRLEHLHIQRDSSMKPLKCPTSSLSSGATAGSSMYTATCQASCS
#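 GLP-1R inverse agonism mode: basal reporter luminescence in engineered HEK293 cells measured after one day of compound exposure at 37 deg C, with a 12 min room-temperature detection step.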
# p53 reactivator: restores transcriptional activity of mutant p53 | Potency, µM (titrated, usually from 92.2 µM), most hits filed as activators | H1299 p53-A138V BP100-luciferase reporter, luminescence, 24 h | AID 504706 | 0.063% of 320,000 active; also: nearly all actives have a fitted effect of over 45% in size
#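 p53-null H1299 cells stably carrying temperature-sensitive p53-A138V and a BP100-luciferase reporter were pinned with compounds (4-point, 1:5 series) and held 24 hrs at 37 deg C. Luminescence was read 10 min after detection reagent.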
# LDHA inh: LDHA (human) enzyme inhibition | P00338 | purified LDHA, NADH/diaphorase-resazurin fluorescence; hits give low values | activity change, % (values are at about 110 or 230 µM) | 0.15% of 480,000 active | AID 1347041; in the data active = activity change below about -30%; inconclusive = mostly about -25% to -30%
#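 LDH5 2 nM; NADH 0.06 mM, pyruvate 0.2 mM; 200 mM Tris pH 7.4, EDTA, Tween-20; 5 min RT. Detection: diaphorase 0.133 mg/mL + resazurin 37 µM, fluorescence ex540/em590 at 0 and 20 min; normalized to enzyme-free and DMSO wells.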
# ClpP mod: qHTS Assay for Activators of ClpP. ATP-dependent Clp protease proteolytic subunit (Bacillus subtilis (strain 168)), P80244. purified B. subtilis ClpP, FRET peptide cleavage, 20 min. Potency, µM (doses to about 57.5 µM). 1.9% of 340,000 active; active = well fitted falling curve with a large enough effect; inconclusive = small, poorly fitted or top-dose-only effect; inactive = no such curve, though single readings can be large or run the other way; also: the source files actives as falling curves though it sought activators and does not explain the sign; nearly all actives have a fitted effect of over 65% in size
# Target sequence (P80244 whole entry, looked up): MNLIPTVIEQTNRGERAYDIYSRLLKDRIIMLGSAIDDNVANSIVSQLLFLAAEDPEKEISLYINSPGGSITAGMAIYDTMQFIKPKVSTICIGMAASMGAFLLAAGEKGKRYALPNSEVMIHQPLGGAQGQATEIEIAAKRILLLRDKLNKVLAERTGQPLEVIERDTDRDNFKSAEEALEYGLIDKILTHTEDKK
#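 Buffer: 100 mM Tris/HCl pH8, 100 mM KCl, 0.05% low protease BSA, 2.5% glycerol, 0.01% Tween-20. ClpP 10 microg/mL final; 20 min RT; delta FRET normalized to ADEP and DMSO controls.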
# GLP1R ag: activates the human GLP-1 receptor; HEK293 GLP-1R CRE-luciferase, luminescence, 4-6 h; cells express a hypersensitive GLP-1R form; Potency, µM (titrated, usually from 45.6 µM), hits mostly activators; 0.007% of 380,000 active
# Hits are given with their value; 0 = inactive; ? = inconclusive; - = no result shown; [ ] = remark or other dose. Unless noted, calls follow the shape of the dose curve; as a rule, active = well fitted curve in the direction sought with a large enough effect; inconclusive = small, poorly fitted or top-dose-only effect, or another doubt; inactive = no such curve, though single readings can be large; an effect the other way counts as inactive or inconclusive.
SMILES,HEK293 tox,GLP1R inv ag,p53 reactivator,LDHA inh,ClpP mod,GLP1R ag
CO/N=C(/CNC(=O)c1ccc(F)cc1)c1ccc(Cl)cc1,0,8.9µM,0,0,0,0
Cc1ccc(NC(=O)c2ccc(NCCCN3CCC(C)CC3)c([N+](=O)[O-])c2)cc1F,0,0,0,0,-,0
COc1ccc(N(CC(=O)Nc2cc(Cl)ccc2OC)S(=O)(=O)c2c(C)noc2C)cc1,0,4.5µM,?,0,0,0
COc1cc(C(=S)N2CCCC2)ccc1OCc1ccccc1,0,0,0,0,-,0
Cc1ccc(S(=O)(=O)N(Cc2nc(-c3cccc(C)c3)no2)C2CCCCC2)cc1,0,10µM,-,0,0,-
Nc1nnc(N)c2ccccc12,0,0,0,0,-,0
O=C(N/N=C/c1cccs1)C1CC1,-,-,-,0,-,-
CN1CCN(C(=O)Cn2c(-c3ccccc3)cc3ccccc32)CC1,-,-,-,0,-,-
O=C(Nc1ccc(Cl)c(S(=O)(=O)N2CCCCC2)c1)C1=COCCO1,0,?,0,0,14µM,0
C/C(=N\NC(=O)COc1ccccc1)c1cccs1,0,0,?,0,25µM,0
CCSc1ncc(Cl)c(C(=O)N(Cc2ccccc2)c2ccc(OC)cc2)n1,0,5.6µM,-,0,0,-
COc1ccc2nc(Cl)c(C3CC(c4ccco4)=NN3C(=O)CCC(=O)O)cc2c1 (configuration not stated),0,0,0,0,0,0
CC(C)(O)CN(C(=O)C(c1ccccc1)c1ccccc1)C1CCCCC1,0,?,-,0,0,0
COc1ccc(-c2nc(CC(=O)O)cs2)cc1,0,0,0,0,22.4µM,0
C=CCn1c(SCC(=O)NC2CCCCC2)nnc1-c1cccnc1,0,0,-,0,0,0
O=c1c(S(=O)(=O)c2ccccc2)cn(Cc2ccccc2)c2cc(N3CCOCC3)c(F)cc12,0,0,-,0,28.2µM,-
O=S(=O)(c1cccs1)N1CCN(CC(O)COc2cccc(Br)c2)CC1 (configuration not stated),0,8.9µM,0,0,0,0
CC(=O)Nc1ccc(-c2cc(-c3ccccc3)nc(-c3ccccc3)n2)cc1,0,0,0,0,28µM,0
CCOc1cc(CNCc2ccccn2)cc(Cl)c1OCc1ccc(F)cc1,-,-,-,0,-,-
CCOC(=O)Cc1ccc(NC(=O)c2ccccc2Br)cc1,0,?,0,0,0,0
CCC(=O)Nc1cccc(C(=O)/C=C/c2ccccc2)c1,?,?,0,0,16µM,0
Cc1ccc(-c2oc3ncnc(N)c3c2-c2ccc(C)cc2)cc1,0,0,0,0,28µM,0
CCCCN(CCCC)c1ncnc2nc[nH]c12,0,4.5µM,0,0,0,0
Cc1ccc(S(=O)(=O)N2CCCCC2)cc1NC(=O)Cn1ncc(Cl)c(Cl)c1=O,?,10µM,0,0,0,0
Cn1c(=NC(=O)c2cccc([N+](=O)[O-])c2)sc2ccccc21,0,0,0,0,-,0
SMILES,HEK293 tox,GLP1R inv ag,p53 reactivator,LDHA inh,ClpP mod,GLP1R ag
COc1cccc(NC(=O)CSc2nc(=O)n(Cc3ccncc3)c3c2CCC3)c1,0,0,-,0,0,-
O=C(NN1C(=O)NC2(CCCCC2)C1=O)c1ccc(-c2ccc(Cl)cc2)o1,0,?,0,0,6.31µM,0
Cc1ccc(N2C(=O)C(CN3CCCC3)C2c2ccccc2)cc1 (configuration not stated),0,10µM,0,0,-,0
OCCN1CCN(Cc2cc(Cl)c3cccnc3c2O)CC1,?,?,?,0,0,0
Cc1cc(Br)ccc1NC(=O)CN(C)C(=O)C1CCN(c2ncnc3sc(C)c(C)c23)CC1,0,3.2µM,-,0,0,0
CCCc1c(CC)c(=N)c2ccccc2n1C,0,0,0,-45,28µM,0
O=C(CNC(=S)N(Cc1ccccc1)Cc1ccccc1F)NCCc1ccc(Cl)cc1,0,3.98µM,0,0,-,0
COc1ccc(/C=N\n2nnc3ccccc32)cc1,0,5.6µM,0,0,?,0
CS(=O)(=O)N(CC(=O)NCc1ccco1)c1ccc(Cl)c(C(F)(F)F)c1,0,0,0,0,0,0
O=C(CN1CCC(n2nnc3cc(C(F)(F)F)ccc32)CC1)Nc1ccc2c(c1)OCCO2,?,?,0,0,0,0
COc1ccc(/C=C/c2onc(C)c2S(=O)(=O)N2CCC(C(=O)N3CCCCCC3)CC2)cc1,0,5µM,0,0,0,0
COC(=O)c1[nH]c2cc(C)ccc2c1NC(=O)CN1CCOCC1,0,0,0,0,-,0
COC(=O)c1ccc(NC(=S)NC2CC2)cc1,0,0,0,0,0,0
CCn1c(C)c(C)c2cc(C(=O)NCc3ccc(OC(C)C)cc3)ccc21,0,0,-,0,0,-
O=C(NNc1ccccc1)/C(=C\c1cccnc1)NC(=O)c1ccccc1,0,3.55µM,0,0,0,0
O=C(Cn1c(=O)oc2cc(S(=O)(=O)N3CCCCC3)ccc21)NCc1ccc(Cl)cc1,0,13µM,-,0,0,-
Cc1cccc(C(=O)NC(=S)Nc2ccccc2C(F)(F)F)c1,?,?,?,0,0,0
CCOC(=O)c1[nH]cnc1C(=O)Nc1ccc(F)cc1,0,0,0,0,0,0
CC(C)c1cc(NCCCN2CCOCC2)n2c(nc3ccccc32)c1C#N,0,0,0,0,28µM,0
CC(C)(C)C(C(=O)O)N1CCS(=O)(=O)CC1 (configuration not stated),0,0,0,0,-,0
COc1ccc(Cl)cc1NC(=S)NCc1cccs1,0,0,0,0,-,0
Cc1ccc(-c2ccc(/C=C3\SC(N4CCOCC4)=NC3=O)o2)cc1,0,4.5µM,0,0,-,0
Cc1ccc(/C=C/c2onc(C)c2S(=O)(=O)N2CCC(C(=O)N3CCCCC3)CC2)cc1,0,?,0,0,?,0

# Screening data: PubChem, National Center for Advancing Translational Sciences (NCATS)
